About 14,000 (4.5%) of roughly 310,000 compounds showed an effect of 50% or more. Effects have a minus sign here. The sample as a whole holds a higher share of strong results than the screen did.
Target: human ether-à-go-go-related gene (hERG) potassium channel (human, UniProt Q12809)
Assay: primary screen, population patch clamp on CHO cells stably expressing hERG; higher = less effect of the substance
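Also: peak tail current of the secondary pulse compared with the same well before compound.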

Chain of human ether-à-go-go-related gene (hERG) potassium channel (Q12809 whole entry, looked up): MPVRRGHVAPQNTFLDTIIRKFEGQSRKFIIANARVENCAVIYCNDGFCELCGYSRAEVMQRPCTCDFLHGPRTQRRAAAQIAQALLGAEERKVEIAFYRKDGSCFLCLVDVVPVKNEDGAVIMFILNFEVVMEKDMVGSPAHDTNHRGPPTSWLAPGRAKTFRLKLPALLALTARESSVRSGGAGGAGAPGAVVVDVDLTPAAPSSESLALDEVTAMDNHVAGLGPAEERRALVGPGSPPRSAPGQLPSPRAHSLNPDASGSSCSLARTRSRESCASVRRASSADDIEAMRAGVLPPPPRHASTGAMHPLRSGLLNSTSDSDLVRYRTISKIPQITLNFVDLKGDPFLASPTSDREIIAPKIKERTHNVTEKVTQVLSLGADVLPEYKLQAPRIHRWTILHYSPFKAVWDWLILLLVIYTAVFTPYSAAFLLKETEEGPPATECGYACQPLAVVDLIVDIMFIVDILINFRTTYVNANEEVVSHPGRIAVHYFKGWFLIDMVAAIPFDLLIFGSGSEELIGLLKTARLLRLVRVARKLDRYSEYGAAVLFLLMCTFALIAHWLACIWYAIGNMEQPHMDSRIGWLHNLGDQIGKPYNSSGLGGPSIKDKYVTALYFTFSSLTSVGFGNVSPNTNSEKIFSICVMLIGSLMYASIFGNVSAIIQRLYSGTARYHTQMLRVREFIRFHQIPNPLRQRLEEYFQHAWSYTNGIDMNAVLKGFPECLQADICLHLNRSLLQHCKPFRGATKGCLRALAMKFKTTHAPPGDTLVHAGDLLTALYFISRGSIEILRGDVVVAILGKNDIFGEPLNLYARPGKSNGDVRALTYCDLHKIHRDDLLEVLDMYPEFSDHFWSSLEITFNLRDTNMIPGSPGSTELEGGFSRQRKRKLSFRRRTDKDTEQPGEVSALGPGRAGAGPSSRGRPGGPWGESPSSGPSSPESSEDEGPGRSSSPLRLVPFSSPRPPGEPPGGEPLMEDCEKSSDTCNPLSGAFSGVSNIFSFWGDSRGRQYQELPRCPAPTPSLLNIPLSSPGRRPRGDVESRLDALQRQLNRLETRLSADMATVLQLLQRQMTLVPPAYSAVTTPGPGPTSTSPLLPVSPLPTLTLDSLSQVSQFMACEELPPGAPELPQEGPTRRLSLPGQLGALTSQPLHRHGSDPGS

Compound	hERG current change (%, negative = inhibition) at 10uM
Cc1cccc(CN2CCc3c([nH]c4ccccc34)C2C(C)(C)C)n1 (stereo not shown)	3.57%
O=C(c1cc(COc2ccc(F)cc2Cl)on1)N1CCCC(c2ccccc2)C1 (stereo not shown)	-5.56%
CC(CCc1ccccc1)NC(=O)c1ccccc1Cl (stereo not shown)	-4.82%
COc1ccc(C(=O)Cn2nnc(-c3ccccc3NC(=O)C3CCCCC3)n2)cc1	2.23%
Cc1cc(C)c(S(=O)(=O)c2ccccc2)c(N(C)C)n1	4.06%
COc1ccc(CCN(C)C2CCCN(C(=O)Cn3cccn3)C2)cc1OC (stereo not shown)	-6.28%
O=C(CN1CCN(S(=O)(=O)c2ccc(Cl)cc2)CC1)c1ccc(O)c(O)c1	-59.5%
Cc1ccc(CC(=O)N2CCN(S(=O)(=O)c3ccccc3)CC2)cc1C	-55.5%
COCCn1c(=NC(=O)c2nc3ccccc3s2)sc2cc(S(C)(=O)=O)ccc21	-21%
C[C@@H](C(=O)N[C@@H](Cc1c[nH]c2ccccc12)C(=O)O)n1nnc2ccccc2c1=O	41.7%
Cc1cccn2c(=O)c3cc(C#N)c(=NC(=O)c4cccs4)n(CCCOC(C)C)c3nc12	-80.7%
Cl.N=c1n(Cc2ccc(Cl)cc2)c2ccccc2n1CC(O)COc1ccccc1 (stereo not shown)	-68.2%
CC1CCN(CCCNC(=O)c2cc3c(Cl)nc4ccccc4c3s2)CC1	-66.2%
CN(C)C(=O)/C(=C/c1ccc(-c2cccc([N+](=O)[O-])c2)o1)NC(=O)c1ccccc1	-21.3%
COC(=O)c1ccccc1NC(=O)CSc1nnc(-c2cccnc2)o1	-6.93%
CCOC(=O)N1CCN(c2c(NCCCOC(C)C)c(=O)c2=O)CC1	-19.7%
COc1ccc(-n2cc(-c3ccccc3)c3c(NCCCN4CCOCC4)ncnc32)cc1	-65%
CCOC(=O)C1=C(C)N(c2ccccc2)C(=O)/C1=C\c1cccs1	18.1%
CCOc1ccc(C(=O)CCC(=O)Nc2cc(C)ccn2)cc1	11.8%
CCOC(=O)N1CCC(NC(=O)CS(=O)(=O)Cc2nc(-c3cccc(Cl)c3)oc2C)CC1	-18.3%
CCc1nnc(NC(=O)CSc2nc3c(c(=O)n2C)SC(C)C3)s1 (stereo not shown)	-2.54%
O=C(CSc1nnc(Nc2ccccc2F)s1)Nc1cccc(S(=O)(=O)N2CCCCC2)c1	-6.58%

Compound	hERG current change (%, negative = inhibition) at 10uM
C/C(CC(=O)NCc1ccc(Cl)cc1)=N\NC(=O)COc1ccc(C)cc1Br	-33.1%
CCOc1ccc(S(=O)(=O)NCCC(=O)NCc2ccco2)cc1	-0.369%
Cc1ccc(-n2c(C)cc(/C=N/NC(=O)c3ccncc3)c2C)cc1C	17.3%
O=C(O)c1n[nH]c2ccccc12	-4.09%
Cc1ccc(NC(=O)Cn2c(=O)cnc3ccccc32)cc1S(=O)(=O)N1CCCCC1	-50.8%
CC(C)Cn1c(N)c(C(=O)CSc2ncccn2)c(=O)n(C)c1=O	6.81%
S=c1[nH]cc(-c2ccccc2)n1-c1ccccc1Cl	9.61%
Cc1ccc(NC(=O)/C(=C\c2cccnc2)NC(=O)c2ccccc2)cc1	-46%
Cc1ccc(NC(=O)Cc2n[nH]c(=O)c3ccccc23)cc1S(=O)(=O)N1CCCCCC1	-51.5%
O=C(Nc1cccc2ncccc12)c1cccnc1	14.5%
Cc1ccc(COC(=O)c2cc(S(=O)(=O)N3CCCCC3)ccc2N2CCOCC2)cc1	-13.9%
Cc1ccc(CN2CCN(CC(=O)N3CCC(C(N)=O)CC3)C2=O)cc1	5.43%
O=C(CCC(=O)OCc1ccc(Br)cc1)Nc1ccccc1	8.45%
CS(=O)(=O)N1CCN(Cc2ccc([N+](=O)[O-])cc2)CC1	-23.6%
CCOC(=O)C1CCN(Cc2ccc(O)c(OC)c2)CC1	-13.7%
COc1cccc(/C=C/C(=O)c2ccc3c(c2)OCO3)c1OC	1.82%
Cn1c(=O)n(C)c2cc(N3CCCCC3)c(NC(=O)c3cccc(Cl)c3)cc21	14.8%
COCCNC(=O)c1cn(C)c2ccc(S(=O)(=O)N3CCCCC3)cc2c1=O	11.1%
CC1S/C(=N/N=C/c2ccco2)N(Cc2ccc(F)cc2)C1=O (stereo not shown)	-11.3%
C=CCn1c(SCC(=O)c2ccc(OC)cc2)nnc1-c1cc2cccc(OC)c2o1	25.8%
O=C(CSc1ncc(C(=O)O)n1-c1ccc(F)cc1)NCc1ccc2c(c1)OCO2	35.8%

— PMC4336329 (PLoS ONE, 2015)
